Laboratory results as given in PubChem BioAssay (NCATS).
Several values for one entry are separate records, joined by “and”; a condition that tells them apart may be missing. Equal entries are not always repeated. Records with an inconclusive call do not appear. Some compounds were tested as several samples or in several runs, with calls that do not always agree. Activity calls are given as the source filed them. Unless noted, calls come from the whole dose curve; as a rule, active = well fitted curve in the direction sought with a large enough effect; inconclusive = small, poorly fitted or top-dose-only effect, or another doubt; inactive = no such curve, though single readings can be large; an effect the other way counts as inactive or inconclusive.

Key:
MKL-2 = assay: qHTS assay to identify novel small-molecules to repurpose for Merkel cell carcinoma treatment (AID 1296009); settings: MCC and control cell lines, CellTiter-Glo viability, 72 h; series mostly up to 46 µM; note: nearly all actives have a fitted effect of over 60% in size; note: potency is the fitted concentration of half-maximal effect
Summary of the method: (§1)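 Cell viability measured by CellTiter-Glo following 72 hr compound treatment at 37 degree celsius, with NPC and MIPE libraries tested in 8- and 11-point concentration series.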

NIH3T3 = assay: as above; settings: MCC and control cell lines, CellTiter-Glo viability, 72 h; at 44.8 µM (top of the series) unless noted
Summary of the method: as §1

UISO = assay: as above; settings: MCC and control cell lines, CellTiter-Glo viability, 72 h; series mostly up to 46 µM
Summary of the method: as §1

WaGa = assay: as above; settings: MCC and control cell lines, CellTiter-Glo viability, 72 h; series mostly up to 46 µM
Summary of the method: as §1

C33A = assay: Primary qHTS to identify gynecologic anti-cancer compounds using libraries of approved drugs and bioactive compounds (AID 1345084); settings: Gynecologic cancer cell panel viability, ATPlite luminescence, 48 h; series mostly up to 57.5 µM; note: % is set by controls: 0 for no effect and ±100 for the full control effect; nearly all actives have a fitted effect of over 55% in size
Summary of the method: (§2)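 Cells, 1,000 per well, plated 16 h, then exposed 48 h at 37 C to compounds. Viability by ATPlite luminescence after 15 min at room temperature.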

CAOV3 = assay: as above; settings: Gynecologic cancer cell panel viability, ATPlite luminescence, 48 h; series mostly up to 57.5 µM
Summary of the method: as §2

CASKI = assay: as above; settings: Gynecologic cancer cell panel viability, ATPlite luminescence, 48 h; series mostly up to 57.5 µM
Summary of the method: as §2

Es-2 = assay: as above; settings: Gynecologic cancer cell panel viability, ATPlite luminescence, 48 h; series mostly up to 57.5 µM
Summary of the method: as §2

HeLa = assay: as above; settings: Gynecologic cancer cell panel viability, ATPlite luminescence, 48 h; series mostly up to 57.5 µM
Summary of the method: as §2

Hek293T = assay: as above; settings: Gynecologic cancer cell panel viability, ATPlite luminescence, 48 h, control line for the selectivity index; series mostly up to 57.5 µM
Summary of the method: as §2

JEG-3 = assay: as above; settings: Gynecologic cancer cell panel viability, ATPlite luminescence, 48 h; series mostly up to 57.5 µM
Summary of the method: as §2

OV90 = assay: as above; settings: Gynecologic cancer cell panel viability, ATPlite luminescence, 48 h; series mostly up to 57.5 µM
Summary of the method: as §2

PA-1 = assay: as above; settings: Gynecologic cancer cell panel viability, ATPlite luminescence, 48 h; series mostly up to 57.5 µM
Summary of the method: as §2

SKOV3 = assay: as above; settings: Gynecologic cancer cell panel viability, ATPlite luminescence, 48 h; series mostly up to 57.5 µM
Summary of the method: as §2

Tov-21-G = assay: as above; settings: Gynecologic cancer cell panel viability, ATPlite luminescence, 48 h; series mostly up to 57.5 µM
Summary of the method: as §2

Tov112D = assay: as above; settings: Gynecologic cancer cell panel viability, ATPlite luminescence, 48 h; series mostly up to 57.5 µM
Summary of the method: as §2

[1] = Drug repurposing screens with cells derived from glioblastoma tumor samples (AID 1345199); settings: GBM patient neurospheres viability, ATP luminescence, 48 h; note: nearly all actives have a fitted effect of over 40% in size; note: potency is the fitted concentration of half-maximal effect; for activity, negative = cell killing: % is set by controls: 0 for no effect and ±100 for the full control effect
Summary of the method: (§3)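 Primary testing used CD133+ neurospheres from four GBM patients, seven concentrations, 48 h exposure and ATP-based viability; confirmation added three slower-growing patient lines.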

astro = assay: as above; settings: viability, ATP luminescence, 48 h; series mostly up to 45.9 µM
Summary of the method: as §3

[2] = target: Nuclear receptor subfamily 1 group I member 2 (Rattus norvegicus) (UniProt Q9R1A7); assay: qHTS assay for small molecule activators of the rat pregnane X receptor (rPXR) signaling pathway (AID 651751; call rule not given here; note: 0% is about no effect); settings: rPXR reporter cells, luciferase (One-Glo), 24 h
[3] = at 45.9 µM (top of the series), tumour line B
[4] = at 45.9 µM (top of the series), tumour line D
[5] = at 46.1 µM (top of the series), tumour line C
[6] = at 46 µM (top of the series), tumour line A

Nuclear receptor subfamily 1 group I member 2 (Rattus norvegicus), sequence (Q9R1A7 whole entry, looked up): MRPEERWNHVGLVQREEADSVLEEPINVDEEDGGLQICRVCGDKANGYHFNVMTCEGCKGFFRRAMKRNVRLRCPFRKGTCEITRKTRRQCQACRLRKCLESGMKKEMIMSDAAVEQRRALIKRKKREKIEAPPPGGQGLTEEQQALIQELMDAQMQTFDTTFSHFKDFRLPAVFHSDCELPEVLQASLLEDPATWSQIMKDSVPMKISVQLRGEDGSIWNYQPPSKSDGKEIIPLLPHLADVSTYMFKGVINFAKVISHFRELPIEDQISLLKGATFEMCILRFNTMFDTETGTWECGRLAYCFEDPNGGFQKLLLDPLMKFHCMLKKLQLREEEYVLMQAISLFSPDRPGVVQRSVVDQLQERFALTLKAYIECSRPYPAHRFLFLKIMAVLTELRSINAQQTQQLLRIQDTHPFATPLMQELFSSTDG

O=C(O)Cc1ccc2c(c1)C(=O)c1ccccc1CO2
inactive: Potency (MKL-2) | outcome (NIH3T3) | Potency (UISO) | Potency (WaGa) | Potency (C33A) | Potency (CAOV3) | Potency (CASKI) | Potency (Es-2) | Potency (HeLa) | Potency (Hek293T) | Potency (JEG-3) | Potency (OV90) | Potency (PA-1) | Potency (SKOV3) | Potency (Tov-21-G) | Potency (Tov112D)

CN1CCN(c2cc3c(nn2)Oc2ccccc2N3C)CC1
inactive: Potency (MKL-2) | Potency (UISO) | Potency (WaGa) | Potency (C33A) | Potency (CAOV3) | Potency (CASKI) | Potency (Es-2) | Potency (HeLa) | Potency (JEG-3) | Potency (OV90) | Potency (PA-1) | Potency (SKOV3) | Potency (Tov-21-G) | Potency (Tov112D) | activity, negative = cell killing [1, 3] -7.46% | Potency (astro)
active: Potency ([1]; tumour line A) 11.2 µM

CCCOC(=O)c1ccc(O)cc1
active: Potency ([1]; tumour line A) 35.5 µM
inactive: Potency (MKL-2) | Potency (UISO) | Potency (WaGa) | Potency (C33A) | Potency (CAOV3) | Potency (CASKI) | Potency (Es-2) | Potency (HeLa) | Potency (Hek293T) | Potency (JEG-3) | Potency (OV90) | Potency (PA-1) | Potency (SKOV3) | Potency (Tov-21-G) | Potency (Tov112D) | activity, negative = cell killing [1, 3] -2.89% | activity, negative = cell killing [1, 4] -17.2% | activity, negative = cell killing [1, 5] -7.69% | activity, negative = cell killing ([1]; at 91.6 µM (top of the series), tumour line B) -21% | activity, negative = cell killing ([1]; at 91.6 µM (top of the series), tumour line D) -29.2% | activity, negative = cell killing ([1]; at 99.2 µM (top of the series), tumour line C) -27.8% | max response [2] -2.03% and 0.0614% and -3.63%

CCCCCCCC/C=C/C(=O)O
inactive: Potency (MKL-2) | Potency (UISO) | Potency (WaGa) | Potency (C33A) | Potency (CAOV3) | Potency (CASKI) | Potency (Es-2) | Potency (HeLa) | Potency (Hek293T) | Potency (JEG-3) | Potency (OV90) | Potency (PA-1) | Potency (SKOV3) | Potency (Tov-21-G) | Potency (Tov112D)

Cc1ccc2c(n1)Oc1ccc(C(C)C(=O)OCC(=O)N(C)C)cc1C2 (centres undefined)
inactive: Potency (MKL-2) | Potency (UISO) | Potency (WaGa) | Potency (C33A) | Potency (CAOV3) | Potency (CASKI) | Potency (Es-2) | Potency (HeLa) | Potency (Hek293T) | Potency (JEG-3) | Potency (OV90) | Potency (PA-1) | Potency (SKOV3) | Potency (Tov-21-G) | Potency (Tov112D) | activity, negative = cell killing [1, 3] -2.21% and -4.54% | activity, negative = cell killing [1, 4] -24.2% and -10.3% | activity, negative = cell killing [1, 5] -14.5% and 2.44% | Potency (astro)

C/C(=N\O)c1ccc(OCC(=O)N2CCCCC2)cc1
inactive: Potency (MKL-2) | Potency (UISO) | Potency (WaGa) | Potency (C33A) | Potency (CAOV3) | Potency (CASKI) | Potency (HeLa) | Potency (Hek293T) | Potency (PA-1) | Potency (Tov112D)

N=C(N)N
inactive: Potency (MKL-2) | outcome (NIH3T3) | Potency (UISO) | Potency (WaGa) | Potency (C33A) | Potency (CAOV3) | Potency (CASKI) | Potency (Es-2) | Potency (HeLa) | Potency (Hek293T) | Potency (JEG-3) | Potency (OV90) | Potency (SKOV3) | Potency (Tov-21-G) | Potency (Tov112D) | activity, negative = cell killing [1, 3] -7.3% | activity, negative = cell killing [1, 4] -23.5% | activity, negative = cell killing [1, 6] -16.6% | activity, negative = cell killing [1, 5] -13.1% | Potency (astro)

C=CCCCCCCCCC(=O)O
inactive: Potency (MKL-2) | Potency (UISO) | Potency (WaGa) | Potency (C33A) | Potency (CAOV3) | Potency (CASKI) | Potency (Es-2) | Potency (HeLa) | Potency (Hek293T) | Potency (JEG-3) | Potency (OV90) | Potency (PA-1) | Potency (SKOV3) | Potency (Tov-21-G) | Potency (Tov112D) | activity, negative = cell killing [1, 3] -14.2% | activity, negative = cell killing [1, 4] -8.73% | activity, negative = cell killing [1, 6] -10.4% | activity, negative = cell killing [1, 5] 6.77% | max response [2] 0.475%

COc1cc(NC(C)CCCN)c2ncccc2c1 (centres undefined)
active: Potency (MKL-2) 4.22 µM | Potency (UISO) 3.35 µM | Potency (WaGa) 3.76 µM | Potency ([1]; tumour line A) 10 µM
inactive: outcome (NIH3T3) | Potency (C33A) | Potency (CAOV3) | Potency (CASKI) | Potency (Es-2) | Potency (HeLa) | Potency (Hek293T) | Potency (OV90) | Potency (PA-1) | Potency (SKOV3) | Potency (Tov-21-G) | Potency (Tov112D) | activity, negative = cell killing ([1]; at 20 µM (top of the series), tumour line C) 6.33% | Potency (astro)

Nc1ccc(O)c(C(=O)O)c1
inactive: Potency (MKL-2) | outcome (NIH3T3) | Potency (UISO) | Potency (WaGa) | Potency (C33A) | Potency (CAOV3) | Potency (CASKI) | Potency (Es-2) | Potency (HeLa) | Potency (Hek293T) | Potency (JEG-3) | Potency (OV90) | Potency (PA-1) | Potency (SKOV3) | Potency (Tov-21-G) | Potency (Tov112D) | activity, negative = cell killing [1, 3] -12.4% | activity, negative = cell killing [1, 4] 5.07% | activity, negative = cell killing [1, 5] 2.81% | Potency (astro) | max response [2] -0.0122% and -1.86%

c1ccc2sc(SN3CCOCC3)nc2c1
inactive: Potency (MKL-2) | Potency (UISO) | Potency (WaGa) | Potency (C33A) | Potency (CAOV3) | Potency (CASKI) | Potency (Es-2) | Potency (HeLa) | Potency (Hek293T) | Potency (JEG-3) | Potency (OV90) | Potency (PA-1) | Potency (Tov-21-G) | Potency (Tov112D) | activity, negative = cell killing [1, 3] -16.5% | activity, negative = cell killing [1, 4] -19.8% | activity, negative = cell killing [1, 5] -23.9% | Potency (astro)

Cc1c(C(=O)O)c(O)cc2c1C(=O)c1c(O)c([C@@H]3O[C@H](CO)[C@@H](O)[C@H](O)[C@H]3O)c(O)c(O)c1C2=O
inactive: Potency (MKL-2) | Potency (UISO) | Potency (WaGa) | Potency (C33A) | Potency (CAOV3) | Potency (CASKI) | Potency (Es-2) | Potency (HeLa) | Potency (Hek293T) | Potency (JEG-3) | Potency (PA-1) | Potency (SKOV3) | Potency (Tov-21-G) | Potency (Tov112D) | activity, negative = cell killing [1, 3] -25.2% | activity, negative = cell killing [1, 4] -27.3% | activity, negative = cell killing [1, 5] 21.4%
